Measurements: PubChem BioAssay (Tox21)
Results filed as inconclusive are left out. Active and inactive are the calls of the source. Calls follow the shape of the dose curve; as a rule, active = well fitted activation curve with a large enough effect in the repeat runs; inconclusive = weak or mixed curves; inactive = flat fitted curve, though single readings scatter.

Assay: A CellTox Green Cytotoxicity Assay to monitor cytotoxicity in HEK293 cells - 8 hour (AID 1224884); also: nearly all actives have a fitted effect of over 35% in size
Settings: CellTox Green fluorescence; series mostly up to 76.8 µM; cytotoxicity increase: at the top concentration
Description: National Center for Advancing Translational Sciences [NCATS]
NIH Chemical Genomics Center [NCGC]
U.S. Environmental Protection Agency [EPA]
National Institutes of Environmental Health Sciences [NIEHS]
National Toxicology Program [NTP]
Cell-based models are critical for drug discovery. Determining the natural cytotoxic effects resulting from test compounds is an essential research activity. A CellTox Green Cytotoxicity Assay to monitor cytotoxicity in real time of continues cell culture during 40 hours of the compound treatment was used to screen Tox21 10K library compounds in Hek293 cells. CellTox Green Cytotoxicity Assay is a nonlytic, homogeneous, biofluorescent method to measure cytotoxicity in cell culture after experimental manipulation. The assay system uses a proprietary asymmetric cyanine dye that is excluded from viable cells but preferentially stains the dead cell's DNA. […] Viable cells produce no appreciable increases in fluorescence. Therefore, the fluorescence signal produced by the binding interaction with dead cell DNA is proportional to cytotoxicity.
The mixture of Hek293 cell suspension and reagents were dispensed at 600cells/6 ul/well in 1536-well tissue culture treated black solid bottom plates using a Multidrop dispenser. After the assay plates were incubated at a 37 C/5% CO2 incubator for 5 hours, 23 nL of compounds dissolved in DMSO, positive and negative controls was transferred to the assay plate by a pintool work station. The plates were incubated at 37 C for 40 hours. The fluorescence intensity were measured at 0h, 8h, 16h, 24h, 32h and 40h time points using ViewLux plate reader during compound treatment.
% is scaled to controls: 0 for no effect and ±100 for the full control effect.

With `NNc1nnc(NN)c2ccccc12` as the molecule, how does the “cytotoxicity increase” value read?
The value was 1.09% [at 35.3 µM] (inactive).

With `CC(C)(C)c1nnc(NS(=O)(=O)c2ccc(N)cc2)s1` as the molecule, how does the “cytotoxicity increase” value read?
The value was -9.99% [at 35.3 µM] (inactive).

Which “cytotoxicity increase” value does the source give for `C[Si](C)(C)C` here?
Its value is -15.7% (inactive).

Which “cytotoxicity increase” value does the source give for `Cc1ccccc1N=O` here?
The value was -10.5% (inactive).

Which “cytotoxicity increase” value does the source give for `O=C(CCN1CCN(CCO)CC1)N1c2ccccc2Sc2ccc(C(F)(F)F)cc21` here?
Its value is 8.79% [at 35.3 µM] (inactive).

For `CC(CO)c1ccccc1` (stereo not given), which “cytotoxicity increase” value is on record?
Its value is 9.98% (inactive).

For `CCOC(=O)c1ncn2c1CN(C)C(=O)c1cc(F)ccc1-2`, which “cytotoxicity increase” value is on record?
The value was -1.86% [at 35.3 µM] (inactive).

Which “cytotoxicity increase” value does the source give for `O=C(CS(=O)Cc1ccco1)NC/C=C\COc1cc(CN2CCCCC2)ccn1` (stereo not given) here?
Its value is 1.01% [at 35.3 µM] (inactive).

For `COc1ccc2c(c1OC)C(=O)O[C@@H]2[C@H]1c2c(cc3c(c2OC)OCO3)CCN1C`, which “cytotoxicity increase” value is on record?
Its value is -5.87% [at 35.3 µM] (inactive).

Which “cytotoxicity increase” value does the source give for `O=C1O[C@@H]2[C@@H](O)[C@H](O)O[C@@H]2[C@H]1O` here?
Its value is -3.14% (inactive).

For `COc1nccnc1NS(=O)(=O)c1ccc(N)cc1`, which “cytotoxicity increase” value is on record?
The value was 3.16% [at 35.3 µM] (inactive).

Which cytotoxicity increase does the source give for `Oc1cn2c(n1)Nc1ccc(Cl)c(Cl)c1C2` here?
Its cytotoxicity increase is 1.16% [at 15.8 µM] (inactive).

Which “cytotoxicity increase” value does the source give for `CCOC(=O)c1ccc(OC(=O)CCCCCN=C(N)N)cc1` here?
The value was -8.6% [at 35.3 µM] (inactive).

For `CC1=CCC(C(C)C)=CC1`, which “cytotoxicity increase” value is on record?
Its value is 1.5% (inactive).

With `COc1ccc(S(=O)(=O)N2c3ccc(Cl)cc3[C@@](O)(c3ccccc3Cl)[C@H]2C(=O)N2CCC[C@@H]2C(N)=O)cc1OC` as the molecule, how does the “cytotoxicity increase” value read?
The value was 0.0815% [at 35.3 µM] (inactive).

With `CC(=O)Nc1ccc(S(=O)(=O)Cl)cc1` as the molecule, how does the “cytotoxicity increase” value read?
Its value is -1.63% (inactive).

With `O=C1c2ccccc2C(=O)C1c1ccccc1` as the molecule, how does the “cytotoxicity increase” value read?
The value was -5.63% [at 35.3 µM] (inactive).

For `COCCOCCOCCOCCOCCO`, which “cytotoxicity increase” value is on record?
The value was 3.8% (inactive).

For `O=C(O)C(=O)Cc1ccccc1`, which “cytotoxicity increase” value is on record?
Its value is -4.31% (inactive).

Which “cytotoxicity increase” value does the source give for `CC(C)CCCCOC(=O)c1ccccc1C(=O)OCCCCC(C)C` here?
The value was -7.54% (inactive).

Which “cytotoxicity increase” value does the source give for `COCCOCCOCCOCCO` here?
Its value is 11.3% (inactive).

Which “cytotoxicity increase” value does the source give for `OCCC(F)(F)C(F)(F)C(F)(F)C(F)(F)C(F)(F)C(F)(F)C(F)(F)C(F)(F)F` here?
Its value is 0.776% (inactive).

With `CN1C(C)(C)CCCC1(C)C` as the molecule, how does the “cytotoxicity increase” value read?
Its value is 2.2% [at 35.3 µM] (inactive).

With `Nc1cccc(O)c1` as the molecule, how does the “cytotoxicity increase” value read?
Its value is -10.6% (inactive).

For `O=S(=O)(O)c1ccc2cc(O)c(S(=O)(=O)O)cc2c1`, which “cytotoxicity increase” value is on record?
Its value is -0.0288% (inactive).

With `CCCCN` as the molecule, how does the “cytotoxicity increase” value read?
Its value is -13% [at 35.3 µM] (inactive).

With `CCCCOC(=O)c1ccccc1` as the molecule, how does the “cytotoxicity increase” value read?
Its value is 0.281% (inactive).

Which “cytotoxicity increase” value does the source give for `CCOCCOCCOCC` here?
The value was -6.3% (inactive).

For `CC(N)C(=O)OC(C)(C)Cc1ccc(Cl)cc1` (stereo not given), which “cytotoxicity increase” value is on record?
Its value is -8.75% [at 35.3 µM] (inactive).

For `O=P(O)(O)OP(=O)(O)O`, which “cytotoxicity increase” value is on record?
Its value is -9.49% (inactive).

For `O=C(NCCc1c[nH]c2ccccc12)c1cccnc1`, which “cytotoxicity increase” value is on record?
Its value is 3.79% [at 35.3 µM] (inactive).

With `Cc1cc(NC(=O)C2=C(O)c3ccccc3S(=O)(=O)N2C)no1` as the molecule, how does the “cytotoxicity increase” value read?
The value was -10.2% [at 35.3 µM] (inactive).

For `CC(=O)NCCCCCC(=O)O`, which “cytotoxicity increase” value is on record?
Its value is -1.65% [at 35.3 µM] (inactive).

With `O=C(c1ccc(O)cc1)c1ccc(O)c(O)c1O` as the molecule, how does the “cytotoxicity increase” value read?
The value was 0.813% (inactive).

For `Brc1ccc(-c2ccccc2)cc1`, which “cytotoxicity increase” value is on record?
The value was -3.53% (inactive).

With `CC(=O)CCCCn1c(=O)c2c(ncn2C)n(C)c1=O` as the molecule, how does the “cytotoxicity increase” value read?
The value was -1.96% [at 35.3 µM] (inactive).

For `C[Si](C)=O`, which cytotoxicity increase is on record?
The cytotoxicity increase was 1.88% [at 6.97 µM] (inactive).

Which “cytotoxicity increase” value does the source give for `CNC(=O)[C@H]1O[C@@H](n2cnc3c(NCc4cc(Cl)ccc4OCc4cc(C)no4)ncnc32)[C@H](O)[C@@H]1N` here?
The value was 0.272% (inactive).

With `CCCCC(CC)COCCO` (stereo not given) as the molecule, how does the “cytotoxicity increase” value read?
Its value is -1.05% (inactive).

For `CCCCCCCCCCl`, which “cytotoxicity increase” value is on record?
The value was 3.03% (inactive).
